# Screening data: PubChem BioAssay, National Center for Advancing Translational Sciences (NCATS)
# IL-1B inflam inh – qHTS for Inhibitors of Inflammasome Signaling: IL-1-beta AlphaLISA Primary Screen. actives 4.7% (n = 360,000). activity change, % at 57.5 µM. AID 743279, 2014. THP-1 LPS/ATP IL-1B secretion, AlphaLISA, 16 h; active compounds read low; in the data active means activity change below about -50%; inconclusive means mostly about -30% to -49%
#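 THP-1 cells pretreated 1 hr with compounds (up to 57.5 uM final), then stimulated with LPS (250 ng/mL final) plus ATP (1.25 mM final); secreted IL-1B measured by AlphaLISA after 16 hr, decreased signal indicating inhibition.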
# TDP1 cell noCPT – qHTS for Inhibitors of human tyrosyl-DNA phosphodiesterase 1 (TDP1): qHTS in cells in absence of CPT; DT40 Tdp1-/- hTDP1 cells, no CPT, ATP luminescence, 48 h; Potency, µM (top dose mostly 46.2 µM), for inactives: at the highest dose activity change, negative = growth inhibition, hits mostly inhibitors; actives 15% (n = 420,000); further: potency means the concentration at half of the fitted maximal effect; nearly all actives have a fitted effect of over 55% in size
#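 Compound effects on proliferation are scored in DT40 Tdp1-/-;hTDP1 cells in the absence of CPT. ATP levels (CellTiter-Glo luminescence) are recorded after a ≥48 hr, 37 °C incubation.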
# TDP1 block – qHTS Assay for Inhibitors of Tyrosyl-DNA Phosphodiesterase (TDP1); recombinant TDP1, AlphaScreen DNA substrate cleavage; actives 0.28% (n = 350,000); Potency, µM (titrated, usually from 130 µM), for inactives: at the highest dose activity change, negative = inhibition, actives largely listed as inhibitors; further: potency means the concentration at half of the fitted maximal effect; nearly all actives have a fitted effect of over 40% in size
# Target sequence (Q9NUW8 whole entry, looked up): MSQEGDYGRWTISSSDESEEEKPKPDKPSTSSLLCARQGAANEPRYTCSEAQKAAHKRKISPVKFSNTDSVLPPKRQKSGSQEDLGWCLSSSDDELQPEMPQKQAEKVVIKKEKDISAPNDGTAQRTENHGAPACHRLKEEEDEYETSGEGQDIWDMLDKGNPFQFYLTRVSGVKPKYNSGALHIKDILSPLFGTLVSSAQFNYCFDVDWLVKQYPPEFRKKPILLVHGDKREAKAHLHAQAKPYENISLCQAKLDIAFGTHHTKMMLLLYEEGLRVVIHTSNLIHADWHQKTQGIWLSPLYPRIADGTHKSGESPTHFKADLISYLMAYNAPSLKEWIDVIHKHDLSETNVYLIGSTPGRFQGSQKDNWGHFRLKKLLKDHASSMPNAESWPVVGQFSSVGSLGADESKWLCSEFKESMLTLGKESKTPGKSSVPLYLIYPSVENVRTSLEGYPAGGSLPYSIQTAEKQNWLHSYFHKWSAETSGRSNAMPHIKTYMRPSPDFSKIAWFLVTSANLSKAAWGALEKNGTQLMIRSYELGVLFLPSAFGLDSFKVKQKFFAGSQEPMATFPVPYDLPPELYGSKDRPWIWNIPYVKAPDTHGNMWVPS
#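 Tdp1 1 nM final; 15 min RT w/ cpd; substrate 15 nM, 5 min; beads 10 ug/ml, 10 min; AlphaScreen read. Neg ctrl: no enzyme.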
# Giardia killer – Small Molecules that selectively kill Giardia lamblia: qHTS; Giardia lamblia trophozoite viability; activity change, % at 7.66 µM, hits read low; actives 0.15% (n = 340,000); in the data active means activity change below about -80%; inconclusive means between about -30% and that limit;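 further: parasites exposed to compound for two days anaerobically before the ATP read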
#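 Each well holds 100 Giardia trophozoites and compound. After two days (48 hrs) at 37 deg C in anaerobic conditions, ATP is quantified by luminescence.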
# DT40 TDP1 CPT – qHTS for Inhibitors of human tyrosyl-DNA phosphodiesterase 1 (TDP1): qHTS in cells in presence of CPT. chicken DT40 Tdp1-/-;hTDP1 cells + 20 nM CPT, ATP luminescence, 48 h. Potency, µM (series often up to 46.2 µM), without a hit: at the highest dose activity change, negative = growth inhibition, most hits filed as inhibitors. actives 12% (n = 420,000); further: potency means the concentration at half of the fitted maximal effect; nearly all actives have a fitted effect of over 55% in size
#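 Cell growth measured by CellTiter-Glo luminescence after a minimum 48 h, 37 C compound exposure with 20 nM CPT in Tdp1-knockout DT40 cells stably expressing hTDP1, seeded 400/well; qHTS titration format.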
# ELG1 repair inh – qHTS screen for small molecules that inhibit ELG1-dependent DNA repair in human embryonic kidney (HEK293T) cells expressing luciferase-tagged ELG1; HEK293T ELG1-luciferase reporter, luminescence, 16 h; DNA damage induced by 5-fluorouridine; Potency, µM (top dose mostly 46.1 µM), for the others: top-dose activity change, negative = inhibition, actives largely listed as inhibitors; actives 2.3% (n = 330,000); AID 504467, 2011; further: potency means the concentration at half of the fitted maximal effect; nearly all actives have a fitted effect of over 55% in size
#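 HEK293T cells expressing luciferase-tagged ELG1 (2,000/well) received 5-Fluorouridine plus compound or DMSO for 16 hr at 37 °C. Luciferase was read by ONE-Glo luminescence after 30 min at room temperature.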
# * marks the source's active call; other numbers are inactive results; ? = inconclusive; . = no result shown; ! = not active in a repeat; [ ] = remark or other dose. An excerpt weighted towards active compounds, which were near 19% of everything screened. Unless noted, the call rests on the fitted dose curve; in most records, active means well fitted curve in the direction sought with a large enough effect; inconclusive means small, poorly fitted or top-dose-only effect, or another doubt; inactive means no such curve, though single readings can be large; an effect the other way counts as inactive or inconclusive. On the % scale 0 is the no-effect control and ±100 the full control effect.
SMILES,IL-1B inflam inh,TDP1 cell noCPT,TDP1 block,Giardia killer,DT40 TDP1 CPT,ELG1 repair inh
CCOc1ccccc1C(=O)NN1C(=O)CCC1=O,54,18µM*,5%,-12,?,4%
CCCCCCn1c(CN2CCN(CCO)CC2)nc2c1c(=O)n(C)c(=O)n2C,-5,-5%,4%,-3,-13%,-16%
O=[N+]([O-])c1ccc(/C=C2\CCC(C3=CCCC3)=C2N2CCOCC2)cc1,?,16µM*,-5%,-3,?,?
COc1ccc(C2=C(Nc3ccc(C)cc3)c3ccccc3C2=O)cc1,2,?,3%,7,5.2µM*,22%
CCOc1ccc2nc(N(Cc3cccnc3)C(=O)c3ccc4c(c3)OCCO4)sc2c1,.,21µM*,8%,.,?,.
Cc1ccc(S(=O)(=O)/N=C2/C=C(Sc3ncn[nH]3)C(=O)c3ccccc32)cc1,-105*,0.37µM*,11%,-17,0.33µM*,16µM*
CCCCN(C(=O)c1c(C)noc1C)c1c(N)n(CCCC)c(=O)[nH]c1=O,29,-2%,0%,0,-7%,14%
O=C1C=C[C@@H](O)[C@H]2[C@@H]3C(=O)N(C[C@@H]4CCCO4)C(=O)[C@@H]3CC[C@H]12,.,.,8%[21 µM],.,.,.
COc1ccccc1C1CN(CC(=O)N[C@H]2CCCCNC2=O)Cc2ccccc2O1 (stereo not given in full),.,?,.,.,4%[9.04 µM],.
CS(=O)(=O)Nc1cccc(C2=NN(S(=O)(=O)c3ccccc3)C(c3ccco3)C2)c1 (stereo not given),5,12%,5%,-18,?,-16%
COc1ccc(C2=NOC(C(=O)NCc3cccnc3)C2)cc1OC (stereo not given),28,?,.,-17,?,-8%
CCS(=O)(=O)N1CCN(c2ccc([N+](=O)[O-])c(NCC3CCCO3)c2)CC1 (stereo not given),9,?,0%,36,-5%,9%
CCO[C@@H]1OC(C(=O)N2CCOCC2)=C[C@H](c2ccc(C(F)(F)F)cc2)[C@H]1CCCO,25,?,5%,-7,15µM*,-15%
Cc1ccc(N=C2CCCN2Cc2ccccc2)c(C#N)c1,-4,21µM*,-1%,17,?,12%
CCOC(=O)c1cnc(-n2nc(C)cc2C)nc1N(CC)CC,-5,16µM*,5%,2,23µM*,?
Cc1ccccc1Cn1c(O)c(N=NC(=S)Nc2ccccc2F)c2ccccc21,-9,6.5µM*,10%,-6,5.8µM*,5.8µM*
CC(=O)c1c(C)[nH]c(C(=O)Nc2cc(F)ccc2C)c1C,17,-4%,-4%,20,9%,0%
CCN(C[C@H]1N[C@@](C)(C(=O)OC)[C@H]2C(=O)N(Cc3ccccc3)C(=O)[C@@H]12)S(=O)(=O)c1ccc(C)cc1,1,-20%,0%,-27,-24%,1%
CCOc1ccc(NC(=O)N2CCC(N3CCCCC3)CC2)cc1,.,0%,0%,.,-3%,.
c1ccc(-c2nc(-c3ccccn3)no2)cc1,22,?,3%[56.1 µM],?,16µM*,?
CC(C)NC(=O)Nc1ccc2c(c1)C(=O)N([C@H](C)CO)C[C@H](C)[C@@H](CN(C)S(=O)(=O)c1ccccc1)O2,11,-5%,1%,18,-9%,1%
Cc1noc(C)c1S(=O)(=O)N(C)C[C@H]1Oc2c(NC(=O)Nc3ccc(C(F)(F)F)cc3)cccc2C(=O)N([C@H](C)CO)C[C@@H]1C,-21,23µM*,0%,23,-106%,?
Cc1ccsc1/C=C1\SC(N2CC(C)OC(C)C2)=NC1=O (stereo not given),0,15µM*,2%,5,?,?
COCCNC(=O)C1(C)CCCN(CCSc2ccccc2)C1 (stereo not given),12,13µM*,.,.,?,.
CS(=O)(=O)N(Cc1ccccc1)c1ccc(C(=O)N2CCN(c3cccc(Cl)c3)CC2)cc1,?,14µM*,-3%,-4,11µM*,?
SMILES,IL-1B inflam inh,TDP1 cell noCPT,TDP1 block,Giardia killer,DT40 TDP1 CPT,ELG1 repair inh
Cc1ccc(O)c(C(=O)c2cnn(C(=O)c3cccc(S(=O)(=O)N(C)C)c3)c2)c1,8,?,0%,-5,?,?
Cc1ccc(Oc2ccc(OCC(=O)NC3CCS(=O)(=O)C3)cc2)cc1 (stereo not given),-19,16µM*,0%[0.0935 µM],-18,23µM*,12µM*
COC(=O)c1[nH]c2cc(OC)c(OC)cc2c1/C=N/Nc1ccccc1,-13,18µM*,.,31,?,?
COc1ccc(C(=O)N2CCN(c3ccc(NC(=O)c4cccs4)cc3)CC2)cc1,?,?,5%,-2,?,12µM*
O=C(CN(Cc1ccccc1)C(=O)c1cc2c(s1)CCC2)NCc1cccs1,?,?,0%,1,-24%,?
O=C(N/N=C/c1ccco1)c1cnccn1,13,-5%,-3%,1,-23%,-4%
CCOc1ccc(CCNc2nc3ccc(C)cc3n3cnnc23)cc1OCC,52,16µM*,.,?,?,?
COc1ccc(CCNC(=O)CCN2C(=O)c3cccc4cccc(c34)C2=O)cc1OC,-2,10%,5%,-2,?,3%
O=C(CSc1nnc(-c2ccccc2O)o1)Oc1ccc(OCc2ccccc2)cc1,17,13µM*,1%,23,13µM*,?
Cc1nnc(-c2cccc(C(F)(F)F)c2)nc1N1CCOCC1,-3,15µM*,-3%,1,5%,-7%
